From PubChem BioAssay
Compounds with a hit are over-represented: about 19% of the library has one in this group of screens.
DT40 TDP1 no CPT = qHTS for Inhibitors of human tyrosyl-DNA phosphodiesterase 1 (TDP1): qHTS in cells in absence of CPT; DT40 Tdp1-/- hTDP1 cells, no CPT, ATP luminescence, 48 h; Potency, µM (doses to about 46.2 µM), actives largely listed as inhibitors; actives 15% (n = 420,000); AID 686978, 2013; note: nearly all actives have a fitted effect of over 55% in size
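Growth of hTDP1-complemented DT40 Tdp1-knockout cells is measured by ATP luminescence after at least 48 hr compound exposure at 37 °C, with DMSO substituting for the 20 nM CPT used in the parallel screen.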
IL1B secr inh = blocks inflammasome-driven IL-1 beta release; activity change, % at 57.5 µM; AID 743279; actives 4.7% (n = 360,000); THP-1 LPS/ATP IL-1B secretion, AlphaLISA, 16 h; hits give low values; in the data active = activity change below about -50%; inconclusive = mostly about -30% to -49%
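Secreted IL-1B measured by AlphaLISA bead assay after 16 h compound exposure of THP-1 cells; compounds (final up to 57.5 uM) added 1 h before LPS (250 ng/mL) and ATP (1.25 mM) stimulation; lower signal means less secretion.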
HepG2 tox = counter-screen for TGF-b inhibitors: cytotoxicity in HepG2 cells; AID 588856; actives 0.76% (n = 410,000); Potency, µM (doses to about 46.1 µM), hits mostly cytotoxic; HepG2 CAGA-GFP viability, ATP luminescence, 18 h
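HepG2 CAGA-GFP cells (1000/well, DMEM with 1% FBS) received compound, then TGF-beta at 500 pg/mL final, and were incubated 18 hours at 37 degrees C. Viability was read by CellTiter-Glo luminescence. Media-only wells were set as complete cell-killing and DMSO as no toxicity.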
TGFb SMAD3 inh = TGF-b pathway inhibition. HepG2 CAGA-GFP TGF-b/SMAD3 reporter, GFP fluorescence, 18 h; TGF-beta stimulated, 500 pg/mL final. AID 588855. actives 1.2% (n = 410,000). Potency, µM (top dose mostly 46.1 µM), usual class: inhibitors; note: nearly all actives have a fitted effect of over 65% in size
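HEPG2 CAGA-GFP reporter cells (1000/well, DMEM with 1% FBS) received compounds, then recombinant TGF-beta at 500 pg/mL final for 18 hours at 37 degrees C. Per-cell GFP summed per well was normalised to unstimulated and stimulated DMSO controls before curve fitting.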
TDP1 block = inhibitors of human tyrosyl-DNA phosphodiesterase TDP1 | Q9NUW8 | recombinant TDP1, AlphaScreen DNA substrate cleavage | Potency, µM (highest dose often 130 µM), most hits filed as inhibitors | actives 0.28% (n = 350,000) | AID 485290; note: nearly all actives have a fitted effect of over 40% in size
Target sequence (Q9NUW8 whole entry, looked up): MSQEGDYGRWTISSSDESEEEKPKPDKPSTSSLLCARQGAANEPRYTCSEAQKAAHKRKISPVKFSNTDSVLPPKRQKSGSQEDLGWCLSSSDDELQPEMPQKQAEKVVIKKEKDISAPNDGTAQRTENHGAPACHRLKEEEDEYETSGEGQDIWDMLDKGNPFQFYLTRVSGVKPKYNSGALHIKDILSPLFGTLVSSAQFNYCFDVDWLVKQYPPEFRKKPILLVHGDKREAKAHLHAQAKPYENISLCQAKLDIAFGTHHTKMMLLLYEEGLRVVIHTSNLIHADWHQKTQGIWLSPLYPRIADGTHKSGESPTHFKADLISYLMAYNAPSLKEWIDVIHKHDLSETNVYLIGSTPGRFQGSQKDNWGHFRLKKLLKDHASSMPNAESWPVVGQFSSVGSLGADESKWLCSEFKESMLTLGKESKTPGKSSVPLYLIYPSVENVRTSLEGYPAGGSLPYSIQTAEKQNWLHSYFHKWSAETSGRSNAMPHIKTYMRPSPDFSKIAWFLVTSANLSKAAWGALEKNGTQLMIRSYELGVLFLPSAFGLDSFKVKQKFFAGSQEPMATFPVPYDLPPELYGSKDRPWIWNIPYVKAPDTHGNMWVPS
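Tdp1 1 nM final; 15 min RT w/ cpd; substrate 15 nM, 5 min; beads 10 ug/ml, 10 min; AlphaScreen read. Neg ctrl: no enzyme.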
DT40 TDP1 CPT = growth inhibition of DT40 Tdp1-/-;hTDP1 cells with camptothecin (screen for TDP1 inhibitors) | chicken DT40 Tdp1-/-;hTDP1 cells + 20 nM CPT, ATP luminescence, 48 h | Potency, µM (doses to about 46.2 µM), actives largely listed as inhibitors | actives 12% (n = 420,000); note: nearly all actives have a fitted effect of over 55% in size
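Cell growth measured by CellTiter-Glo luminescence after a minimum 48 h, 37 C compound exposure with 20 nM CPT in Tdp1-knockout DT40 cells stably expressing hTDP1, seeded 400/well; qHTS titration format.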
A number is an active result; - = inactive; ? = inconclusive; . = no result given; [ ] = dose if it differs, or a comment. Unless noted, calls come from the whole dose curve; as a rule, active = well fitted curve in the direction sought with a large enough effect; inconclusive = small, poorly fitted or top-dose-only effect, or another doubt; inactive = no such curve, though single readings can be large; an effect the other way counts as inactive or inconclusive.

SMILES	DT40 TDP1 no CPT	IL1B secr inh	HepG2 tox	TGFb SMAD3 inh	TDP1 block	DT40 TDP1 CPT
CCCS(=O)(=O)c1c(S(=O)(=O)CCC)c2c3ccccc3ccn2c1C(=O)OC	26µM	?	-	-	-	?
COc1ccc2c(c1)CCc1c(C(=O)Nc3ccc(F)c(Cl)c3)noc1-2	-	.	-	-	-	-
O=C(COc1cc2oc(=O)c3c(c2cc1Cl)CCC3)Nc1ccc(CN2CCOCC2)cc1	-	-	-	-	-	-
CCOc1ccc2nc(NC(=O)CN3C(=O)NC4(CCCC4)C3=O)sc2c1	-	-	-	-	-[0.505 µM]	-
COc1ccc(NC(=O)N2CCC(n3c(C)nc4cccnc43)CC2)cc1OC	-	.	-	-	-	-
Cc1nc(Cl)cc(N/N=C/c2ccc(O)cc2O)n1	20.6µM	-	-	-	.	?
CCCn1c2ccccc2c2cnn(CC(=O)NCCCN3CCN(c4ccccc4)CC3)c(=O)c21	21µM	?	-	?	-	?
COc1ccc(-c2nc3cnc(N4CCNCC4)nc3n(CCc3ccccc3)c2=O)cc1	20.6µM	.	.	.	.	?
CN(Cc1cccc(Cl)c1Cl)CC(O)COc1ccccc1 (centres undefined)	?	-	-	-	.	?
COc1cc(C)nc(NCc2ccccc2)n1	?	-	-	-	-	?
O=C(C[C@H]1C/C=C\CC[C@@H](Cc2ccc(F)cc2)C(=O)O[C@H](c2ccccc2)CNC1=O)N[C@H](CO)Cc1ccccc1	15µM	-	-	-	-	18µM
Cc1ccc(Cl)cc1-c1cc(C(=O)NCC2CCCCC2)[nH]n1	18µM	-51	-	-	.	?
Cc1cccc2cc(CN(Cc3cccs3)S(=O)(=O)c3ccc4c(c3)OCCO4)c(=O)[nH]c12	23µM	-	-	-	-	?
CCCCCCCCCCCCCCCCCC(=O)OCCO	-	.	.	.	.	?
Cc1ccccc1NC(=O)c1c(NC(=O)C(F)(F)F)sc2c1CCCCC2	2.9µM	.	-	1.4µM	-[12.3 µM]	3.7µM
CCN1C(=O)[C@H]2[C@@H](c3ccc(C(F)(F)F)cc3)N[C@]3(CCCN(Cc4ccc(C(F)(F)F)cc4)C3=O)[C@H]2C1=O	12µM	-	-	-	.	12µM
Cc1nnc(N2CCCC(C(=O)NCCc3ccc(Cl)cc3)C2)c2nn(-c3ccccc3)c(C)c12 (centres undefined)	?	.	-	-	-	?
Cn1c(=O)c(C(=O)NNC(=O)c2ccccc2Cl)c(O)c2ccccc21	18µM	-	-	-	.	?
CCOC(=O)c1c(C)[nH]c(C)c1C(=O)COC(=O)[C@@H](NC(=O)c1ccco1)C(C)C	-	-	-	-	-	-
CCOc1ccc(OCC)c(NC(=O)c2cc(-c3cccs3)nc3ccccc23)c1	-	.	-	-	-	-
CC(=O)NC1C(OC2OC(CC(O)C3OC([N+]4=CCC(=O)NC4=O)C(O)C3O)C(O)C(O)C2NC(=O)/C=C/CCCCCCCCC(C)C)OC(CO)C(O)C1O (centres undefined)	0.09µM	.	.	.	-	0.11µM
Cc1c(C(=O)NCc2ccc(Cl)c(Cl)c2)sc(=O)n1Cc1ccccc1F	?	-	-	?	.	?
O=C(Nc1cccc(C(=O)O)c1)/C(=C/c1ccc([N+](=O)[O-])cc1)NC(=O)c1ccccc1	-	-	-	-	-	-
COc1cc(-c2cc(C(=O)NCc3ccco3)c3ccccc3n2)cc(OC)c1OC	2.59µM	-	-	-	-	?
O=C(NCc1nnc2n1CCN(C(=O)c1cccc(Cl)c1)CC2)C1CC1	-	.	.	.	.	-[9.04 µM]
Cn1c(=O)c2c(SCC(=O)Nc3ccccc3F)nc(-c3ccccc3F)nc2n(C)c1=O	14.6µM	-	-	-	-	?
CCN(CC)C(=O)C1CCN(S(=O)(=O)c2ccc3c(c2)CCCN3C(=O)C2CCC2)CC1	?	-	-	-	-	7.3µM
